Most compounds without a hit are left out; they make up all but 1.9% or so of the library.
HER2 expr 66K = lowers expression of human Her2 kinase; P04626; HER2 level % of control, % at 10 µM; hit rate 0.69% among 65,000; AID 645; SKBR-3 HER2 protein level, AlphaScreen, 18-24 h; active compounds read low;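 active = HER2 level under 5% of the carrier-only control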;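 also: lower value means stronger loss of Her2 protein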
SKBR3 24h inh = SK-BR-3 proliferation inhibitors | SK-BR-3 viability, CellTiter-Glo ATP luminescence, 24 h; active compounds read low | viability, % at 10 µM | hit rate 0.47% among 41,000 | AID 847;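 active = viability at or below the median of all test compounds minus 3 SD, in both replicates if run twice, cut at about 45% in these data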
Jurkat viability = cytotoxicity toward Jurkat cells; hit rate 1.2% among 56,000; AID 463; Jurkat E6.1 viability, ATP luminescence, 48 h; inhibition, % at 4 µM;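 active = inhibition above the mean inhibition of all tested compounds plus 3 SD, cut at about 28% in these data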
Hits are given with their value; 0 = inactive; - = not tested or not shown.

SMILES	HER2 expr 66K	SKBR3 24h inh	Jurkat viability
CCOC(=O)[C@@]1(C#N)[C@@H]2C=CC(C(N)=O)=CN2[C@@H](C(N)=O)[C@@H]1c1cccc(Cl)c1	0	0	-
CN1CCC2(CC1)NC(=O)C1=C(CN(C)CC1)N2	0	-	0
N=c1c2c(n(Cc3ccc(Cl)cc3Cl)c3c1CCC3)CCCC2	0	-	37.0
CCOC(=O)N(C)c1ccc(C(O)(C(=O)OCC)C(F)(F)F)cc1 (stereo not drawn)	0	0	0
CCCCCn1c(N)c(C(=O)NCCN2CCOCC2)c2nc3ccccc3nc21	0	-	0
O=C(c1cc2c(s1)CCCC2)N1CCC2(CC1)OCCO2	0	0	0
CCN(CC)CCCC(C)N=C(c1ccccc1)c1c(O)n(C)c(=O)n(C)c1=O (stereo not drawn)	0	0	-
COc1ccc(CCN(C)Cc2c(F)cccc2F)cc1OC	0	-	0
CCn1c(O)c(C(=O)CC2NCCc3ccccc32)c(=O)n(CC)c1=S (stereo not drawn)	-16.9	3.2	-
CC(=O)OC1(Cc2ccccc2)CN2CCC1c1ccccc12 (stereo not drawn)	0	0	-
COc1cc(C2NCc3ccccc3-n3cccc32)ccc1O (stereo not drawn)	0	-	0
CSC(=Nc1ccccc1)c1c(O)n(C)c(=O)n(C)c1=O	0	0	33.7
CCCCCCn1c(N)c(C(=O)NCCN2CCOCC2)c2nc3ccccc3nc21	-5.8	2.3	0
CCOC(=O)C1C(=O)NC23CCCC2C1c1ccccc1O3 (stereo not drawn)	0	-	0
CCCNS(=O)(=O)c1ccc(OCC(=O)N2CCN(Cc3ccc4c(c3)OCO4)CC2)cc1	0	0	31.2
O=C1CN=C(c2cccs2)c2c(sc3c2CCCC3)N1	0	0	85.5
NC(=O)OCCSc1nnc(-c2cccc(C(N)=S)c2)o1	0	0	0
O=C1CN=C(c2ccccc2)c2oc3ccc(Br)cc3c2N1	0	0	0
COc1ccc(C(=O)N2CCCC2=O)cc1	0	0	0
N=c1sc2c(n1Cc1ccccc1)CCCC2	0	-	0
Clc1ccc(COC(Cn2ccnc2)c2ccc(Cl)cc2Cl)c(Cl)c1 (stereo not drawn)	0	0	-
CC(C)(C)c1nc(N2CCN(C(=O)c3ccco3)CC2)c2nnn(Cc3ccccc3Cl)c2n1	0	0	0
CN1CCN(c2ccc(C(N)=O)cc2N)CC1	-19.6	0	0
Cc1cc2c(s1)NC(=O)CN=C2c1cccs1	0	-	-
Cn1c(=O)cc(SCC(=O)N2CCC3(CC2)OCCO3)c2ccc(Cl)cc21	0	0	0
CCOc1ccc(-c2cc(C(=O)N3CCC4(CC3)OCCO4)c3ccccc3n2)cc1	0	-	0
O=C(c1cc2c(s1)-c1ccccc1OC2)N1CCC2(CC1)OCCO2	0	-	38.0
CCn1nc(-c2cccs2)nc2c(=O)n(C)c(=O)nc1-2	-0.1	27.3	35.7
COc1cccc(OC)c1C1=NCC(=O)Nc2c1oc1ccc(Br)cc21	0	-	99.1
CC(C)NS(=O)(=O)c1ccc(OCC(=O)N2CCN(Cc3ccccc3)CC2)cc1	0	0	0

Source: PubChem BioAssay
